This note sets out measurements from PubChem BioAssay (NCI).

About 83,000 compounds went through this panel and 20% of them were active in at least one assay; those are over-represented in the sample as a whole.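 Step 1: grow cells in 96-well plates. Step 2: add test compound at a single concentration. Step 3: incubate 48 h. Step 4: record percent growth.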 The source made the active and inactive calls. How the source made its calls: active means growth percent below 10; inactive means the rest.

The test system of this assay is SK-MEL-2 melanoma. Put plainly: NCI-60 one-dose screen, 48 h (100 = growth as untreated, 0 = no growth, -100 = all killed). The settings on record: 10 µM unless noted.
For the compound `COc1ccc2c(c1)C(=Nc1cc(OC)c(OC)c(OC)c1)C(=O)N2`, the growth is 76.8% (inactive).
The same measure for `COc1cnc2c(c1)C(=O)c1c-2n(CCCn2ccnc2)c(=O)c2cc(F)ccc12`: -19.1% (active); for `C[C@]12CCC(=O)C=C1CCC1C2[C@@H](O)C[C@@]2(C)C1CC[C@]2(O)C(=O)COC(=O)CCC(=O)O` (stereo partly specified): 123% (inactive).
Take `C[C@@H]1[C@H]2[C@H](C=C3[C@@H]4CC[C@H]5Cc6nc7c(nc6C[C@]5(C)[C@H]4C[C@@H](O)[C@@]32C)C[C@@H]2CC[C@H]3C4=C[C@@H]5O[C@@]6(CC[C@](C)(CO)O6)[C@@H](C)[C@@]5(O)[C@@]4(C)[C@H](O)C[C@@H]3[C@@]2(C)C7)O[C@]12CCC(C)(C)O2`: the growth was 30.8% (inactive).
Next, `CCOC(=O)/C=C1/SC(=Nc2ccc(C#N)cc2)N(Cc2ccco2)C1=O`: 78.5% (inactive); `C[C@H](C(=O)N[C@@H](Cc1ccc(-c2ccccc2)cc1)C(=O)NC1CC(C)(C)NC(C)(C)C1)c1ccc(-c2ccccc2)c(F)c1`: -54.9% (active).
The same measure for `Nc1ccccc1C#Cc1ccccc1C#Cc1ccc(OCCCCCCOc2ccc(C#Cc3ccccc3C#Cc3ccccc3N)cc2)cc1`: 103% (inactive).
The same measure for `CCSc1nc(-c2ccco2)n2nc(-c3ccco3)cc2n1`: 129% (inactive).
Regarding `CN(C)c1ccc(-c2nc3ncc(Br)cc3o2)cc1`, the growth was 92.1% (inactive).
`CN1CCN(c2nc3scc(-c4ccccc4)c3c(=O)[nH]2)CC1`: the growth was 104% (inactive).
Regarding `CC(=O)OC1Oc2cc(C)c(C)cc2-c2oc(=O)c(-c3ccccc3)cc21` (stereo unspecified), the growth is 17.3% (inactive).
